Records with an inconclusive call do not appear. Entries that show only a call come without a potency. The source made the active and inactive calls. Calls come from the whole dose curve; as a rule, active = well fitted inhibition curve with a large enough effect; inconclusive = small, poorly fitted or top-dose-only effect; inactive = flat fitted curve, though single readings scatter.
system: CP238; test: qHTS profiling for inhibitors of Plasmodium falciparum proliferation (AID 504749); note: nearly all actives have a fitted effect of over 60% in size; details: P. falciparum in erythrocytes, SYBR Green DNA, 72 h; series mostly up to 28.7 µM
How it was run: (§1)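 SYBR Green fluorescence (ex 485 nm, em 535 nm) reports parasite DNA after 72 h compound exposure of infected red cells at 0.3% parasitemia, 2.5% hematocrit; signal normalized to 0.29 uM artemisinin and vehicle wells.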

Compound | Potency
O=C1c2cccc(O)c2C(=O)c2c(O)cccc21 | inactive
COc1nccnc1NS(=O)(=O)c1ccc(N)cc1 | inactive
O=C1c2ccccc2S(=O)(=O)N1CCCCN1CCN(c2ncccn2)CC1 | inactive
OCC(O)CS (stereo not given) | inactive
Nc1ncnc(Nc2ccccc2)n1 | inactive
NC(=O)CCCCC1CCSS1 (stereo not given) | inactive
O=C(c1ccccc1)C(O)c1ccccc1 (stereo not given) | inactive
CC(C)=CCC/C(C)=C/CO | inactive
CCOC(=O)[C@H](CCc1ccccc1)N[C@@H](C)C(=O)N1CCC[C@H]1C(=O)O | inactive
NCc1ccc(S(N)(=O)=O)cc1 | inactive
O=C1CC[C@@H](C(=O)O)N1 | inactive
Cc1c(NC(=O)c2cccnc2)c(=O)n(-c2ccccc2)n1C | inactive
CCCCCCCCCCC(CO)CCCCCCCC (stereo not given) | inactive
O=C1c2ccccc2C(=O)C1c1ccc(Br)cc1 | inactive
CCCCCCCC(=O)OCC(COC(=O)CCCCCCC)OC(=O)CCCCCCC | inactive
CCCCCC(C)N (stereo not given) | inactive
CC(=O)N[C@@H](Cc1ccc(O)cc1)C(=O)O | inactive
CC(=O)Oc1cccc(O)c1 | inactive
Cc1onc(-c2ccccc2)c1-c1ccc(S(N)(=O)=O)cc1 | inactive
O=C1C(c2[nH]c3ccccc3c2O)=Nc2ccccc21 | inactive
Cc1c(I)c(=O)n(-c2ccccc2)n1C | inactive
CN(C(=O)c1c(O)c2ccccc2n(C)c1=O)c1ccccc1 | inactive
C[C@H]1COc2c(C3(N)CC3)c(F)cc3c(=O)c(C(=O)O)cn1c23 | inactive
CC(=O)SC[C@@H](Cc1ccccc1)C(=O)NCC(=O)OCc1ccccc1 | inactive
Cc1[nH]c(C)c(Cl)c(=O)c1Cl | inactive
O=C(O)CCCCC1CCSS1 (stereo not given) | inactive
CCN1CC(CCN2CCOCC2)C(c2ccccc2)(c2ccccc2)C1=O (stereo not given) | inactive
CN(C/C=C/C#CC(C)(C)C)Cc1cccc2ccccc12 | inactive

system: CP247; test: as above; details: P. falciparum in erythrocytes, SYBR Green DNA, 72 h; series mostly up to 28.7 µM
How it was run: as §1

Compound | Potency
O=C1c2cccc(O)c2C(=O)c2c(O)cccc21 | inactive
COc1nccnc1NS(=O)(=O)c1ccc(N)cc1 | inactive
O=C1c2ccccc2S(=O)(=O)N1CCCCN1CCN(c2ncccn2)CC1 | inactive
OCC(O)CS (stereo not given) | inactive
CC(CN(C)C)C(C)(O)Cc1ccc(Cl)cc1 (stereo not given) | inactive
Nc1ncnc(Nc2ccccc2)n1 | inactive
NC(=O)CCCCC1CCSS1 (stereo not given) | inactive
CC(C)=CCC/C(C)=C/CO | inactive
CCOC(=O)[C@H](CCc1ccccc1)N[C@@H](C)C(=O)N1CCC[C@H]1C(=O)O | inactive
NCc1ccc(S(N)(=O)=O)cc1 | inactive
O=C1CC[C@@H](C(=O)O)N1 | inactive
Cc1c(NC(=O)c2cccnc2)c(=O)n(-c2ccccc2)n1C | inactive
CCCCCCCCCCC(CO)CCCCCCCC (stereo not given) | inactive
O=C1c2ccccc2C(=O)C1c1ccc(Br)cc1 | inactive
CCCCCCCC(=O)OCC(COC(=O)CCCCCCC)OC(=O)CCCCCCC | inactive
CCCCCC(C)N (stereo not given) | inactive
CC(=O)N[C@@H](Cc1ccc(O)cc1)C(=O)O | inactive
CC(=O)Oc1cccc(O)c1 | inactive
Cc1onc(-c2ccccc2)c1-c1ccc(S(N)(=O)=O)cc1 | inactive
Cc1c(I)c(=O)n(-c2ccccc2)n1C | inactive
CN(C(=O)c1c(O)c2ccccc2n(C)c1=O)c1ccccc1 | inactive
CC(=O)SC[C@@H](Cc1ccccc1)C(=O)NCC(=O)OCc1ccccc1 | inactive
Cc1[nH]c(C)c(Cl)c(=O)c1Cl | inactive
CN1C[C@@H]2C[C@H]1CN2c1cc2c(cc1F)c(=O)c(C(=O)O)cn2C1CC1 | inactive
O=C(O)CCCCC1CCSS1 (stereo not given) | inactive
CCN1CC(CCN2CCOCC2)C(c2ccccc2)(c2ccccc2)C1=O (stereo not given) | inactive
CN(C/C=C/C#CC(C)(C)C)Cc1cccc2ccccc12 | inactive

Reference: PubChem BioAssay (NCATS)
